Screening data: PubChem BioAssay, National Center for Advancing Translational Sciences (NCATS)
This excerpt belongs to a sample that is enriched for hits.
Pin1 inhibitor – blocks the human prolyl isomerase Pin1; Pin1 FP peptide displacement, HiFluor488, 10 min; Potency, µM (top dose mostly 115 µM), inactives show at the highest dose activity, negative = inhibition, actives largely listed as inhibitors; 0.009% of 390,000 active; AID 504891; active = well fitted inhibition curve with a large enough effect in the polarisation, with a control signal flat, not every such curve was filed as active; inconclusive = small, poorly fitted or top-dose-only effect, or effect the other way, or a change in a side signal; inactive = no such curve, though single readings can be large or run the other way; the % refers to the polarisation; note: potency is the fitted concentration of half-maximal effect
Target sequence (Q13526 whole entry, looked up): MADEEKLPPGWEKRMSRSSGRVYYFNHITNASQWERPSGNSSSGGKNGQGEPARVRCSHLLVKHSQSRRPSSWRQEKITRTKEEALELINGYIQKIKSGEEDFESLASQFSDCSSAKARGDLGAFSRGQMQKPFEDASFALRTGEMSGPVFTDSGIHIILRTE
PI4K2A block – blocks human PI4K2A kinase activity. 0.13% of 420,000 active. purified PI4K2A, ADP-Glo luminescence, 1 h; hits give low values. activity change, negative = inhibition, % at 76.9 µM. Q9BTU6; in the data active = activity change below about -50%; inconclusive = mostly about -30% to -49%;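 note: -100% = wells without enzyme as full effect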
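In this quantitative HTS, ADP production by PI4K2A was quantified luminescently after 1 h at ambient temperature; 100 microM adenosine served as plate-quality control.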
Tb PGK inh – T. brucei PGK inhibition; 0.043% of 380,000 active; P07378; AID 602233; Potency, µM (highest dose often 57.5 µM), for the others: top-dose activity change, negative = inhibition, hits mostly inhibitors; PGK/GAPDH coupled, Kinase-Glo luminescence, 60 min; note: potency is the fitted concentration of half-maximal effect; nearly all actives have a fitted effect of over 60% in size
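Luminescent ATP detection (Kinase-Glo Plus) follows a 60-minute room-temperature incubation, with wells lacking PGK as controls. Buffer: 100 mM TEA (pH 7.6), 5 mM MgCl2, 0.01% Tween-20. Coupling enzyme GAPDH (100 nM final) supplies unstable 1,3-BPG in-well.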
Tb PFK inh – inhibitors of T. brucei phosphofructokinase; O15648; Potency, µM (highest dose often 57.5 µM), without a hit: top-dose activity, negative = inhibition, most hits filed as inhibitors; T. brucei PFK, ADP-Glo luminescence; 0.17% of 330,000 active; AID 485367;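 note: potency is the fitted concentration of half-maximal effect; 0% = uninhibited 1x PFK enzyme wells and -100% = no-enzyme wells; nearly all actives have a fitted effect of over 60% in size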
Target sequence (O15648 whole entry, looked up): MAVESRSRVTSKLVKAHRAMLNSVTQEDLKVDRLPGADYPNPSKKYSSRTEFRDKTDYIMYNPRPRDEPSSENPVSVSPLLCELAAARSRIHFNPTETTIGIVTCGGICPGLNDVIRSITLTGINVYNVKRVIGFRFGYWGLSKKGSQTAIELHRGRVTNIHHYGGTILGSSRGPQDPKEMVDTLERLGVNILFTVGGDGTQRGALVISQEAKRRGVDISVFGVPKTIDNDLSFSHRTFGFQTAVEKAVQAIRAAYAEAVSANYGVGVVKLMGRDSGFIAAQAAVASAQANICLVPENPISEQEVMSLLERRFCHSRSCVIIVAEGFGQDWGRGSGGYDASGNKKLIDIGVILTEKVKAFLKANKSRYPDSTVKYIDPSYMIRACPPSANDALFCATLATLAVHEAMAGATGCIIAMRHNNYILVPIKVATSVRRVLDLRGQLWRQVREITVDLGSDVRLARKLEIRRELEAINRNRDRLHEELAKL
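Luminescent ADP detection (ADP-Glo, two-step: ATP depletion then ADP-to-ATP conversion for luciferase) reported PFK activity after 45 min room-temperature reaction of 1.25 nM enzyme with 0.5 mM F6P and 0.1 mM ATP at pH 8.0.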
PI5P4K alpha inh – inhibitors of human PI5P4K alpha. P48426. 1.2% of 330,000 active. PI5P4Kalpha enzyme, ADP-Glo luminescence, 60 min; hits give low values. max response, %; active = max response of -50% or lower; inconclusive = between -30% and -50%; inactive = -30% or higher; note: value at the top dose of about 77 µM
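ADP-Glo luminescence end-point after a 60 min room-temperature kinase reaction. PI5P4Kalpha and substrate in HEPES pH 7.4 buffer with EGTA, 0.1% CHAPS and 5% DMSO; ATP at 5 microM final.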
ADP-Glo interf – interferes with ADP-Glo detection without enzyme present. AID 743285. shares compounds with PI5P4K alpha inh. ADP-Glo detection counter-screen, luciferase luminescence, no enzyme. Potency, µM (doses to about 76.9 µM), inactives show at the highest dose activity change, negative = inhibition, hits mostly inhibitors. 1,100 tested, under 10 active
* = called active by the depositor; i = inactive; ? = inconclusive; . = not tested or not shown. Unless noted, calls come from the whole dose curve; as a rule, active = well fitted curve in the direction sought with a large enough effect; inconclusive = small, poorly fitted or top-dose-only effect, or another doubt; inactive = no such curve, though single readings can be large; an effect the other way counts as inactive or inconclusive. Unless noted, % is set by controls: 0 for no effect and ±100 for the full control effect.

SMILES	Pin1 inhibitor	PI4K2A block	Tb PGK inh	Tb PFK inh	PI5P4K alpha inh	ADP-Glo interf
Cc1ccc2c(c1)c1ncnc(N3CCOCC3)c1n2C	2%	-4	-6%	9%	4	.
Cc1ncc([N+](=O)[O-])n1C	.	1	.	.	.	.
COc1cccc(CNc2nc(NCC3CC3)nc3ccsc23)c1	.	3	.	.	-23	.
Cc1cc([N+](=O)[O-])cc2c1NC(c1ccccn1)C1CC=CC21 (stereo not drawn)	?	-8	-5%	12%	-71*	-4%
Cc1ccccc1CNC(=O)c1ccc2nc([C@@H]3O[C@H](CO)[C@H](O)[C@H](O)[C@H]3O)[nH]c2c1	.	3	.	.	-88*	3%
Cc1nc(-c2cccc(C(F)(F)F)c2)sc1C(=O)O	-1%	-6	-4%	11%	-50*	2%
O=C(CC1C=CCC1)OCCN1CCN(C2CN(Cc3cn(Cc4ccccc4Cl)nn3)S(=O)(=O)C2)CC1 (stereo not drawn)	.	-2	.	.	.	.
O=C(c1ccc(Cl)c(Cl)c1)N1CCC(Oc2cccnc2)CC1	.	-2	.	.	.	.
O=C(c1ccc2nc(-c3ccco3)c(-c3ccco3)nc2c1)N1CCN(c2ncccn2)CC1	?	-20	-5%	-17%	-53*	-4%
O=C(COC(=O)Cc1ccsc1)Nc1cccc(F)c1	1%	-7	-2%	-4%	-56*	-2%
COC(=O)C1CN(CCc2ccccc2)CCS(=O)(=O)N1Cc1ccc(C)cc1 (stereo not drawn)	.	2	.	.	.	.
COC(=O)C[C@H]1CC[C@@H]2[C@@H](COc3ccc(NC(=O)Nc4ccccc4OC)cc3C(=O)N2C)O1	.	-4	.	.	.	.
Cc1oc2ccc(OCc3c(F)cccc3Cl)cc2c1C(=O)O	-1%	2	-8%	0%	-55*	-2%
CCOC(=O)C1=C(C)NC(C)=C(C(=O)OC)C1c1cccc([N+](=O)[O-])c1 (stereo not drawn)	-2%	6	1%	-1%	8	.
COc1cc(C2CC(=O)N3CN(Cc4ccco4)CSC3=C2C#N)ccc1OCc1ccccc1 (stereo not drawn)	-11%	-5	-6%	-5%	-59*	3%
NC(=O)C1CCN(c2nnc(-c3ccc4c(c3)OCCCO4)s2)CC1	3%	.	.	.	.	.
Cc1c(C(=O)Nc2ccc3c(c2)OCCO3)sc2ncnc(N3CCCCC3C)c12 (stereo not drawn)	0%	-5	i	1%	.	-3%
CCn1c(C(=O)OC)cc2c1ccn2-c1ccc(F)cc1	6%	-23	-1%	1%	-50*	-2%
CC(C)(C)C1=Nn2c(nnc2-c2n[nH]c3c2CCC3)SC1	1%	-24	-9%	-3%	-61*	1%
CC1=C/C(=C(/c2ccc(O)c(C)c2)c2ccccc2S(=O)(=O)O)C=CC1=O	32%	-2	-10%	1%	-4	.
Cc1ccc2nc(NC(=O)C3CCN(S(=O)(=O)c4cc([N+](=O)[O-])ccc4Cl)CC3)sc2c1	?	-6	-6%	-3%	-53*	2%
CC1=NN(c2nc(-c3ccc(C)cc3)cs2)C(=O)C1N=Nc1ccccc1O (stereo not drawn)	?	3	4%	-7%	-30	.
COC(=O)[C@H](CC(C)C)N1Cc2nnn(Cc3ccc(C)cc3)c2-c2cc(F)ccc2S1(=O)=O	.	-2	.	.	.	.
COc1ccc2cc(C(N)=O)c(=Nc3ccc(C)cc3)oc2c1	3%	0	i	-2%	8	.
O=C(O)c1ccc(-c2nnn(Cc3cccc(C(F)(F)F)c3)n2)cc1	2%	-1	-5%	-29%	-52*	-3%
SMILES	Pin1 inhibitor	PI4K2A block	Tb PGK inh	Tb PFK inh	PI5P4K alpha inh	ADP-Glo interf
CC1=NN(c2nc(-c3ccc(Cl)cc3)cs2)C(=O)C1	.	-15	-6%	0%	-67*	-8%
CCNC(=O)COC(=O)c1cc(-c2ccco2)nc2ccccc12	?	-9	-23%	-21%	-78*	3%
CCO[C@@H]1OC(C(=O)NCc2ccccc2)=C[C@H](C(C)(C)C)[C@H]1CCCO	0%	-8	-22%	4%	0	-10%
CCOc1ccc(CC(=O)Nc2sc(Cc3ccccc3)c(C)c2C(N)=O)cc1OCC	?	-5	-1%	2%	-53*	-2%
O=C1[C@@H](CCc2ccccc2)[C@@H]2c3ccccc3C=NN2[C@@H]2c3ccccc3C=NN12	.	0	.	.	.	.
COc1ccc(N2CCN(C(=O)c3[nH]c(C(F)(F)F)nc3-c3ccccc3)CC2)cc1	.	-4	.	.	-4	2%
O=C(c1cccc(C(=O)N2CCN(c3ncccn3)CC2)c1)N1CCN(c2ncccn2)CC1	1%	-13	-4%	1%	2	.
N#Cc1c(NC(=O)CSc2ncccn2)oc(-c2ccccc2)c1-c1ccccc1	28%	-8	i	.	-58*	6%
Cc1cccc(C)c1NC(=O)C(c1ccccc1)n1c(=O)c(-c2ccco2)nc2ccccc21 (stereo not drawn)	.	-14	.	.	-52*	-4%
N#Cc1cc(-c2ccccc2)nn1-c1ccccc1	-13%	-6	3%	?	-80*	-11%
CCOc1ccc(C(=O)c2cc3ccc(O)cc3oc2=O)cc1	?	-1	-9%	-3%	-67*	0%
CCOC(=O)[C@]12CCCCC/C=C\1N(Cc1ccc(OC)cc1)C(=O)[C@H]2CC(=O)NCc1cccc(C(F)(F)F)c1	.	0	.	.	.	.
O=C(O)CCC(=O)N1CCC(n2nnc3cc(C(F)(F)F)ccc32)CC1	111%	7	4%	0%	-24	2%
CCOc1cc(CNc2ccc(O)cc2)cc(Br)c1OCc1ccccc1F	-3%	?	-2%	-11%	4	.
O=C(NCc1cc([N+](=O)[O-])ccc1O)c1cccc(NS(=O)(=O)c2ccccc2)c1	-11%	-1	-8%	1%	-66*	2%
Cc1ccc(-c2nc3ccccc3n2C)o1	8%	?	?	-18%	.	.
Cc1cc2[nH]c3c4ccccc4nc(C)c3c2cc1C	5%	2	1%	.	-52*	6%
CCOc1ccc(S(=O)(=O)N(C(=O)c2ccco2)c2cc3sc(=O)oc3c3ccccc23)cc1	-1%	-8	1%	-9%	-58*	2%
Cc1cc2c(s1)c1cnn(Cc3cccc(Br)c3)c(=O)c1n2C	3%	.	.	.	.	.
Cc1ccc(NC(=O)C(C)OC(=O)c2cc(=O)[nH]c3ccccc23)cc1S(=O)(=O)N1CCOCC1 (stereo not drawn)	?	-18	-7%	.	-61*	2%
COc1ccc(CCNC(=O)Nc2ccc3c(c2)[C@]2(CC(=O)N(CC(C)C)C2c2ccccc2)C(=O)N3C)cc1OC (stereo partly drawn)	.	-10	.	.	.	.
